Inconclusive results are not listed. Active and inactive are the calls of the source. Calls follow the shape of the dose curve; as a rule, active = well fitted curve in the direction sought with a large enough effect; inconclusive = small, poorly fitted or top-dose-only effect, or another doubt; inactive = no such curve, though single readings can be large; an effect the other way counts as inactive or inconclusive.
How the values were obtained:
[1] = Quantitative High-Throughput drug screen in 47 multiple myeloma cell lines against the NCATS MIPE library collection: KHM11_PLB cell viability assay (AID 1918962); also: nearly all actives have a fitted effect of over 35% in size
Summary of the method: (§1)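 Approved and investigational drugs from MIPE 4.0 were added by pin tool to 500 cells per well. After 48 hours at 37C, ATP-based CellTiter-Glo luminescence indicated remaining viability.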

[2] = Quantitative High-Throughput drug screen in 47 multiple myeloma cell lines against the NCATS MIPE library collection: JIM3_ECACC cell viability assay (AID 1918963; also: nearly all actives have a fitted effect of over 35% in size)
Summary of the method: as §1

[3] = Quantitative High-Throughput drug screen in 47 multiple myeloma cell lines against the NCATS MIPE library collection: JJN3_DSMZ cell viability assay (AID 1918966; also: nearly all actives have a fitted effect of over 50% in size)
Summary of the method: (§2)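 We plated 500 myeloma cells per well, pinned in MIPE 4.0 compounds, and incubated for 48 hours at 37C. ATP was then quantified with CellTiter-Glo, with DMSO and media-only wells defining 100% and 0%.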

[4] = Quantitative High-Throughput drug screen in 47 multiple myeloma cell lines against the NCATS MIPE library collection: Karpas25_ECACC cell viability assay (AID 1918968; also: nearly all actives have a fitted effect of over 35% in size)
Summary of the method: as §2

[5] = Quantitative High-Throughput drug screen in 47 multiple myeloma cell lines against the NCATS MIPE library collection: KMS27_JCRB cell viability assay (AID 1918970); settings: KMS27 myeloma cells, CellTiter-Glo ATP viability, 48 h; viability (% of DMSO): at 45.8 µM (top of the series); also: nearly all actives have a fitted effect of over 30% in size
Summary of the method: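 CellTiter-Glo luminescence after 48 h drug exposure at 37 °C; 500 cells/well, 1536-well format, pin-tool compound addition; DMSO = 100%, media-only = 0% viability.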

[6] = Quantitative High-Throughput drug screen in 47 multiple myeloma cell lines against the NCATS MIPE library collection: KMS20_JCRB cell viability assay (AID 1918973); also: nearly all actives have a fitted effect of over 45% in size
Summary of the method: as §2

[7] = Quantitative High-Throughput drug screen in 47 multiple myeloma cell lines against the NCATS MIPE library collection: MOLP8_DSMZ cell viability assay (AID 1918977); also: nearly all actives have a fitted effect of over 45% in size
Summary of the method: (§3)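 ATP-based luminescence (CellTiter-Glo, 5 min RT incubation) quantified surviving cells following two days' treatment with MIPE 4.0 agents at 37 °C, 5% CO2.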

[8] = Quantitative High-Throughput drug screen in 47 multiple myeloma cell lines against the NCATS MIPE library collection: NCIH929_DSMZ cell viability assay (AID 1918978); also: nearly all actives have a fitted effect of over 35% in size
Summary of the method: as §3

[9] = Quantitative High-Throughput drug screen in 47 multiple myeloma cell lines against the NCATS MIPE library collection: OCIMY1_PLB cell viability assay (AID 1918979); also: nearly all actives have a fitted effect of over 35% in size
Summary of the method: as §3

[10] = Quantitative High-Throughput drug screen in 47 multiple myeloma cell lines against the NCATS MIPE library collection: MM1R_ATCC cell viability assay (AID 1918981); also: nearly all actives have a fitted effect of over 35% in size
Summary of the method: as §3

[11] = Quantitative High-Throughput drug screen in 47 multiple myeloma cell lines against the NCATS MIPE library collection: JIM1_ECACC cell viability assay (AID 1918964)
Summary of the method: as §2

[12] = Quantitative High-Throughput drug screen in 47 multiple myeloma cell lines against the NCATS MIPE library collection: INA6_PLB cell viability assay (AID 1918965; also: nearly all actives have a fitted effect of over 55% in size)
Summary of the method: (§4)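 Inhibition of cell viability is measured here. Each line was plated at 500 cells per well, treated with MIPE 4.0 drugs, kept 48 hours at 37C, then assayed for ATP content by CellTiter-Glo luminescence.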

[13] = Quantitative High-Throughput drug screen in 47 multiple myeloma cell lines against the NCATS MIPE library collection: H1112_PLB cell viability assay (AID 1918967; also: nearly all actives have a fitted effect of over 30% in size)
Summary of the method: as §2

[14] = Quantitative High-Throughput drug screen in 47 multiple myeloma cell lines against the NCATS MIPE library collection: KMS12PE_JCRB cell viability assay (AID 1918972); also: nearly all actives have a fitted effect of over 30% in size
Summary of the method: as §4

[15] = Quantitative High-Throughput drug screen in 47 multiple myeloma cell lines against the NCATS MIPE library collection: KMS26_JCRB cell viability assay (AID 1918975); also: nearly all actives have a fitted effect of over 45% in size
Summary of the method: (§5)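 CellTiter-Glo luminescence (ATP) after 48 h compound exposure, 37C/5% CO2; 500 cells/well; MIPE 4.0 approved/investigational drugs pinned in; DMSO = 100%, media only = 0% viability.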

[16] = Quantitative High-Throughput drug screen in 47 multiple myeloma cell lines against the NCATS MIPE library collection: LP1_DSMZ cell viability assay (AID 1918982); also: nearly all actives have a fitted effect of over 35% in size
Summary of the method: as §3

[17] = Quantitative High-Throughput drug screen in 47 multiple myeloma cell lines against the NCATS MIPE library collection: KMS12BM_JCRB cell viability assay (AID 1918971); also: nearly all actives have a fitted effect of over 35% in size
Summary of the method: as §5

[18] = Quantitative High-Throughput drug screen in 47 multiple myeloma cell lines against the NCATS MIPE library collection: MM1S_ATCC cell viability assay (AID 1918980); also: nearly all actives have a fitted effect of over 45% in size
Summary of the method: as §3

[19] = Quantitative High-Throughput drug screen in 47 multiple myeloma cell lines against the NCATS MIPE library collection: KMS21BM_JCRB cell viability assay (AID 1918974); settings: ATP luminescence, 48 h; viability: at 45.8 µM (top of the series)
Summary of the method: as §2

[20] = Quantitative High-Throughput drug screen in 47 multiple myeloma cell lines against the NCATS MIPE library collection: MMM1_PLB cell viability assay (AID 1918976); also: nearly all actives have a fitted effect of over 35% in size
Summary of the method: as §3

Measured: Potency
Potency is read from the fitted curve at half-maximal effect.

O=C(NNC(=O)c1ccc(CNS(=O)(=O)c2ccc(F)c(Cl)c2)cc1)c1ccccc1
inactive: [1] | [2] | [3] | [4] | [5] | [6] | [7] | [8] | [9] | [10]

CC1=C(C(=O)Nc2cc3cn[nH]c3cc2F)C(c2ccc(Cl)cc2F)N=C(c2ccnc(Cl)c2)N1 (configuration not stated)
active: [11] 16600 nM | [12] 10500 nM | [13] 18700 nM | [4] 14800 nM | [5] 29600 nM | [14] 16600 nM | [8] 14800 nM | [10] 18700 nM
inactive: [1] | [15] | [9] | [16]

CC(C(C)N1CC(=O)NC(=O)C1)N1CC(=O)NC(=O)C1 (configuration not stated)
inactive: [1] | [2] | [13] | [4] | [6] | [9] | [18]
active: [17] 590 nM | [14] 1320 nM

CCN1CCN(C(=O)N[C@H](C(=O)N[C@@H]2C(=O)N3C(C(=O)O)=C(CSc4nnnn4C)CS[C@@H]23)c2ccc(O)cc2)C(=O)C1=O
inactive: [1] | [2] | [13] | [4] | [14] | [6] | [15] | [8] | [9] | [16]

COc1ccc([C@@H]2CNC(=O)C2)cc1OC1CCCC1
inactive: [3] | [17] | [9] | [10] | [16]
active: [1] 10500 nM | [12] 9350 nM | [13] 2960 nM | [4] 3320 nM | [5] 26400 nM | [6] 3720 nM | [8] 4180 nM | [18] 743 nM

COc1cc(OC)c(C=CS(=O)(=O)Cc2ccc(OC)c(NCC(=O)O)c2)c(OC)c1
active: [2] 209 nM | [11] 37.2 nM | [12] 296 nM | [3] 1050 nM | [13] 418 nM | [4] 332 nM | [5] 74.3 nM | [17] 418 nM | [14] 105 nM | [6] 1180 nM | [19] 83.3 nM | [15] 1320 nM | [20] 743 nM | [7] 2090 nM | [8] 2640 nM | [9] 418 nM | [18] 4180 nM | [10] 2350 nM

O=C1NC(O)CCN1[C@@H]1O[C@H](CO)[C@H](O)[C@H]1O (some centres not stated)
active: [16] 5900 nM
inactive: [1] | [2] | [13] | [4] | [5] | [14] | [15] | [7] | [8] | [9]

CC(=O)O[C@@]12CO[C@H]1C[C@H](O)[C@@]1(C)C(=O)[C@H](O)C3=C(C)[C@@H](OC(=O)C(O)[C@@H](NC(=O)OC(C)(C)C)c4ccccc4)C[C@@](O)([C@@H](OC(=O)c4ccccc4)[C@@H]21)C3(C)C (some centres not stated)
not listed: [6] | [7] | [11] | [12] | [14] | [15] | [19] | [20]
inactive: all other assays above

CCCCC(=O)O[C@]1(C(=O)CO)[C@@H](C)C[C@H]2[C@@H]3CCC4=CC(=O)C=C[C@]4(C)[C@@]3(F)[C@@H](O)C[C@@]21C
active: [4] 14.8 nM | [5] 11800 nM
inactive: [1] | [2] | [17] | [15] | [20] | [8] | [9] | [10]

COC(=O)[C@H](CCCN=C(N)N)NS(=O)(=O)c1ccc(C)cc1
not listed: [2] | [3] | [4] | [7] | [12] | [19] | [20]
inactive: all other assays above

C=CCNC1=C2C[C@@H](C)C[C@H](OC)[C@@H](O)[C@@H](C)C=C(C)[C@H](OC(N)=O)[C@@H](OC)C=CC=C(C)C(=O)NC(=CC1=O)C2=O
active: [2] 2640 nM | [11] 662 nM | [12] 209 nM | [3] 332 nM | [13] 14800 nM | [4] 1480 nM | [5] 105 nM | [17] 469 nM | [14] 83.3 nM | [6] 1 nM | [15] 2350 nM | [20] 5900 nM | [7] 264 nM | [8] 1180 nM | [9] 1050 nM | [18] 2350 nM | [16] 5900 nM

NC(=NCCCCCCN=C(N)N=C(N)Nc1ccc(Cl)cc1)N=C(N)Nc1ccc(Cl)cc1
active: [2] 8330 nM | [11] 23500 nM | [12] 1660 nM | [3] 3320 nM | [13] 2640 nM | [4] 2960 nM | [5] 16600 nM | [17] 9350 nM | [14] 16600 nM | [6] 3320 nM | [15] 16600 nM | [20] 20900 nM | [7] 8330 nM | [9] 11800 nM | [18] 2090 nM | [10] 7430 nM | [16] 11800 nM

— PubChem BioAssay (NCATS)
